The source made the active and inactive calls.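 Rule for the calls: active = inhibition of at least 50% at 1 µM; inactive = inhibition below 50% at 1 µM.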

This test concerns the target sn-1-specific diacylglycerol lipase ABHD11 (Mus musculus) (UniProt Q8K4F5). Kind of test: mouse ABHD11 activity inhibitors in proteome – biochemical, competitive gel ABPP, set 2, selectivity assay for DAGLb inhibitor project, late-stage follow-up (AID 602312).

Sequence of sn-1-specific diacylglycerol lipase ABHD11 (Mus musculus) (Q8K4F5 whole entry, looked up): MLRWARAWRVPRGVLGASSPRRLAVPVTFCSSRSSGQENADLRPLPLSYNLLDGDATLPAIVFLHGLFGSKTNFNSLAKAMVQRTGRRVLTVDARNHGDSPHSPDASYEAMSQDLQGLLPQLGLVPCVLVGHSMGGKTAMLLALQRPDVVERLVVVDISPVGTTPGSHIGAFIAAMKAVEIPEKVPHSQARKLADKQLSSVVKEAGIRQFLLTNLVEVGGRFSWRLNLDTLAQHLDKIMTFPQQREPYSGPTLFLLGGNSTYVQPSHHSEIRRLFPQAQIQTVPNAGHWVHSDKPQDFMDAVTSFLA

Take `COc1ccc(-c2ccc(-c3cn(C(=O)N4CCCCC4c4ccccc4)nn3)cc2)cc1` (stereo unspecified): the outcome was inactive.

(Values after PubChem BioAssay AID602312 (The Scripps Research Institute Molecular Screening Center, 2012).)
